Bioassay records as filed in PubChem.
The list is not random: actives were taken first. Their share in the collection is about 12%.
HP1b chromo inh = blocks HP1-beta chromodomain binding to methylated histone tails | Potency, µM (doses to about 114 µM), without a hit: at the top dose activity change, negative = inhibition, actives largely listed as inhibitors | P83916 | 390,000 compounds, 0.56% hits | AlphaScreen HP1-beta / biotin-H3K9me3 peptide binding; note: potency is the fitted concentration of half-maximal effect; nearly all actives have a fitted effect of over 70% in size
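HP1-beta protein (50 nM final) preincubated 30 min at room temperature with biotinylated H3(1-18)K9me3 peptide (50 nM) in PBS pH 7.4, 0.01% Tween-20, then compound added for 30 min. AlphaScreen streptavidin donor/nickel chelate acceptor beads (10 ug/mL final), 30 min dark, luminescence read.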
PI5P4K alpha inh = blocks human PI5P4K alpha kinase activity; PI5P4Kalpha enzyme, ADP-Glo luminescence, 60 min; hits give low values; max response, %; 330,000 compounds, 1.2% hits; active = max response of -50% or lower; inconclusive = between -30% and -50%; inactive = -30% or higher; note: value at the top dose of about 77 µM; % is set by controls: 0 for no effect and ±100 for the full control effect
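PI5P4Kalpha ADP-Glo assay; 5 microM ATP final; 60 min RT reaction; HEPES pH 7.4/EGTA/CHAPS, 5% DMSO; controls lacking substrate or enzyme; luminescent end-point.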
G9a block = blocks human histone lysine methyltransferase G9a; G9a H3K9 monomethylation, AlphaScreen, 2 h; Potency, µM (series often up to 102 µM), inactives show at the top dose activity, negative = inhibition, hits mostly inhibitors; 350,000 compounds, 8.8% hits; Q96KQ7; AID 504332; note: potency is the fitted concentration of half-maximal effect; % is set by controls: 0 for no effect and ±100 for the full control effect; nearly all actives have a fitted effect of over 75% in size
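Quantitative HTS format: methyltransferase activity on a biotin-tagged H3K9 peptide is measured by AlphaScreen, using a rabbit anti-monomethyl-H3K9 antibody with streptavidin donor and anti-IgG acceptor beads. Final levels are 20 nM enzyme, 500 nM peptide, 20 uM SAM; 2 h RT.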
JMJD2A Tudor = inhibitors of human JMJD2A Tudor domain. O75164. AlphaScreen JMJD2A-Tudor / H3K4me3 peptide binding. Potency, µM (highest dose often 114 µM), for the others: at the top dose activity change, negative = inhibition, actives largely listed as inhibitors. 390,000 compounds, 4.4% hits; note: potency is the fitted concentration of half-maximal effect; % is set by controls: 0 for no effect and ±100 for the full control effect; nearly all actives have a fitted effect of over 50% in size
PLK1 PBD inh = inhibitors of human PLK1 polo-box domain binding; P53350; Plk1 PBD binding of FITC phosphopeptide, fluorescence polarization; Potency, µM, without a hit: max response, negative = inhibition, most hits filed as inhibitors; 360,000 compounds, 2.8% hits; AID 720504; note: potency is the fitted concentration of half-maximal effect; series mostly up to about 57 µM; % is set by controls: 0 for no effect and ±100 for the full control effect; nearly all actives have a fitted effect of over 65% in size
BAZ2B inh = BAZ2B (human) inhibition; Potency, µM (top dose mostly 114 µM), for inactives: at the top dose activity change, negative = inhibition, most hits filed as inhibitors; 360,000 compounds, 4.4% hits; Q9UIF8; AlphaScreen BAZ2B-H3K14Ac peptide displacement; note: potency is the fitted concentration of half-maximal effect; % is set by controls: 0 for no effect and ±100 for the full control effect; nearly all actives have a fitted effect of over 60% in size
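Compounds, titrated to a top concentration of 110 uM, were incubated 30 min at room temperature with preformed BAZ2B/acetyl-K14 H3 peptide complex (50 nM each). Proximity signal was measured by AlphaScreen after 20 min with beads.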
An asterisk follows results filed as active; ? = inconclusive; nt = no result shown; ! = not confirmed by another sample; [ ] = remark or other dose. Unless noted, calls come from the whole dose curve; as a rule, active = well fitted curve in the direction sought with a large enough effect; inconclusive = small, poorly fitted or top-dose-only effect, or another doubt; inactive = no such curve, though single readings can be large; an effect the other way counts as inactive or inconclusive.

SMILES	HP1b chromo inh	PI5P4K alpha inh	G9a block	JMJD2A Tudor	PLK1 PBD inh	BAZ2B inh
Cc1cc(SCC(=O)c2ccc(O)c(O)c2)nc2ccccc12	?	-22	10µM*	?	-22%	18µM*
CCc1cc(-c2n[nH]c(C)c2-c2ccccc2Cl)c(O)cc1OC	7%	16	40µM*	?	-8%	?
Cc1ccc(S(=O)(=O)N2CC=C(c3c(C)n(CC(=O)N4CCCC4)c4ccccc34)CC2)cc1C	41%	nt	1%[59 µM]	-18%	nt	-22%
CCCCCCN1C[C@@H](O)[C@H](n2cc(COC(=O)c3ccccc3)nn2)C[C@@H]1c1ccc(OC)cc1	nt	-2	nt	nt	-13%	nt
CCOC(=O)N1CCC(N2C(=O)c3ccccc3C2Nc2cc(Cl)c(OC)cc2OC)CC1 (stereo not given)	-20%	3	45µM*	?	-6%	45µM*
Cc1cc(C)nc(SC2CC(=O)N(c3ccc(Br)cc3)C2=O)n1 (stereo not given)	53%	9	40µM*	-2%	-5%	-15%
Cc1ccc2[nH]c3c(=O)n(CC(=O)N(CCN(C)C)Cc4ccccc4)ncc3c2c1	28%	nt	-24%[59 µM]	-15%	nt	1%[57.1 µM]
CS(=O)(=O)c1ncc(Cl)c(C(=O)N(Cc2ccc(Cl)cc2)Cc2ccco2)n1	7%	nt	11µM*	-35%	nt	-31%
Cc1c(Cl)cccc1NC(=O)Cn1c(CCC(=O)O)ccc1-c1cccs1	8%	nt	-32%[59 µM]	-19%	nt	-23%
Cc1ccc(S(=O)(=O)c2cnc(-c3ccccc3)[nH]c2=O)cc1	17%	nt	nt	-6%	nt	nt
CCOc1ccc(N(Cc2ccccc2)C(=O)c2nc(SC)ncc2Cl)cc1	38%	nt	2%[59 µM]	-1%	nt	7%
CN(C(=O)COC(=O)c1ccc([N+](=O)[O-])cc1)c1ccccc1	11%	0	-1%	-25%	-8%	-26%
CCn1c2c(c3cc(C(=O)O)ccc31)CCCC2=O	-11%	-18	-9%[12.7 µM]	-20%[11.4 µM]	30µM*	-18%
O=S(=O)(Nc1cccc(-c2ccc(N3CCCCC3)nn2)c1)c1ccc(Cl)s1	21%[57 µM]	nt	-7%[59 µM]	-20%	nt	-9%
COc1ccc(OC)c2nc(-c3ccc4c(c3)OCO4)ccc12	30%	-1	-2%	53%	6%	-3%
CCc1nnc(NC(=O)CSc2nc(-c3ccc(F)cc3)cc(-c3ccccc3)c2C#N)s1	25%	-2	3.2µM*	-13%	-16%	-3%
CC1=C(C(=O)Nc2ccc(C)cc2C)C(c2ccccc2F)n2nc(SCC(=O)c3ccc(C)cc3)nc2N1 (stereo not given)	33%	nt	21%[59 µM]	-14%	nt	-4%
c1cc(N2CCCCC2)nc(N2CCCCC2)n1	-3%	1	nt	-12%	-6%	nt
Cc1cc(C)cc(N=Cc2ccc([N+](=O)[O-])s2)c1	45µM*	-4	40µM*	20µM*	-5%	25µM*
O=C(CCC1CCCN(C(=O)C2=CCCC2)C1)N1CCN(c2ccccn2)CC1 (stereo not given)	18%[57 µM]	3	-63%	-6%	-27%	-11%
COCCN(C(=S)Nc1ccc(OC)c(Cl)c1)C1CCN(C(C)C)CC1	19%	-4	?	-14%	13µM*	-20%
O=[N+]([O-])c1ccc(Cl)c(-c2ccc(/C=N/c3c(-c4ccco4)nc4ccccn34)o2)c1	?	?	?	?	-7%	?
CCOC(=O)C1CCCN(Cc2cc(=O)oc3cc(C)c(C)cc23)C1 (stereo not given)	42%	-2	?	8%	-5%	1%
Cn1c(=O)c(-c2ccc(F)c(F)c2)nc2cncnc21	nt	nt	3%[0.501 µM]	nt	nt	nt
CC1(C)Cc2ccccc2C(NNC(=O)c2ccc(Br)o2)=N1	26%	5	nt	-15%	-5%	nt
SMILES	HP1b chromo inh	PI5P4K alpha inh	G9a block	JMJD2A Tudor	PLK1 PBD inh	BAZ2B inh
O=C(Cn1sc2ccccc2c1=O)Nc1ccc(F)cc1	nt	-91*	nt	nt	3µM*	nt
COCC(C)NC(=O)NC1(C(F)(F)F)Oc2ccc(Cl)cc2O1 (stereo not given)	3%	-5	35µM*	-15%[57.1 µM]	-12%	12%
Cc1cc(C)c(NS(=O)(=O)c2ccc(-c3cnc(C4CC4)o3)cc2)c(C)c1	-1%	nt	?	-33%	nt	?
O=C(CC(Nc1ccc(Cl)cc1)C(=O)O)c1ccccc1 (stereo not given)	30%	-6	2.2µM*	-9%	-10%	-2%
Cc1ccc(S(=O)(=O)N2CCN(C(=O)CCN3C(=O)c4ccccc4C3=O)CC2)cc1C	10%	-2	79µM*	-6%	-5%	-8%
CSc1nc(Nc2ccc(Cl)cc2)c(C#N)c(=O)[nH]1	53%	-18	-9%	-11%	-3%	-6%
